Laboratory results from PubChem BioAssay (NCATS).
Records with an inconclusive call do not appear. A number with no mark means an inactive call. The source made the active and inactive calls. Calls follow the shape of the dose curve; as a rule, active = well fitted inhibition curve with a large enough effect; inconclusive = small, poorly fitted or top-dose-only effect; inactive = no such curve, though single readings can be large or run the other way.

assay: BET inhibitor-based combinations targeting novel dependencies in MECOM-rearranged (r) AML: MV-4-11 cell line (AID 2202233); details: MV-4-11 AML viability, CellTiter-Glo luminescence, 48 h; series mostly up to 46 µM; also: nearly all actives have a fitted effect of over 45% in size
From the text: Ecotropic viral insertion site 1 (EVI1) is located on chromosome 3q26.2 as part of the MECOM (MDS and EVI1 complex) locus. Under normal hematopoiesis, EVI1 is a regulator of hematopoietic stem cell maintenance and self-renewal and EVI1 levels decrease as the cells differentiate. In approximately 5-10% of de novo acute myeloid leukemia (AML) EVI1 is aberrantly expressed, including Chromosomal inv(3)(q21;q26.2) or t(3;3)(q21;q26.2) alterations (MECOM-r) that account for about 50% of AML with EVI1 overexpression 31. AMLs with high levels of EVI1 have a poor prognosis and an overall survival time averaging between 10-14 months. EVI1 overexpression confers resistance in leukemia cells, highlighting the need to develop new targeted therapies for EVI1 overexpressing AMLs. Here, we performed an unbiased chemical drug screening by evaluating the single agent activity of a collection of 2,480 oncology-focused, approved and investigational drugs (NCATS Mechanism Interrogation Plates, MIPE v5.0) against a panel of seven AML cell lines. These included four MECOM-r cell-lines (AML-191, AML-194, UCSD-AML1 and HNT-34) and three non-MECOM-r AMLs (MV4-11, OCI-AML3 and SET-2). Exploiting the mechanistic redundancy built in the library, we identified target-level sensitivities in MECOM-r AML cells and relative activity as compared to other AML subtypes.
A collection of 2480 mechanistically annotated dugs (MIPE v5.0) was used to screen four 3q26.2 rearranged AML cell lines and three non-3q26.2 rearranged AML cell lines. This library purposely exploits redundancy by including multiple inhibitors of key onco-targets, while simultaneously encompassing mechanistic diversity, targeting more than 800 distinct mechanisms of action. Briefly, cells were seeded in 5 uL of growth media using a Multidrop Combi dispenser into 1536 well white polystyrene tissue culture treated plates (Corning) at a density of 500cells/well. For each cell-line, for each of the 2480 drugs in MIPE v5.0 library, an 11-point dose curve was generated via a 1536 pin-tool. Plates were incubated for 48 hr at standard incubator conditions, covered by a stainless steel gasketed lid to prevent evaporation. Cell viability was determined by luminescence based, Cell Titer Glo assay (Promega). In detail, 3 uL of Cell Titer Glo were added to each well and plates were incubated at room temperature for 15 min with a stainless-steel lid in place. Luminescence readings were taken using a Viewlux (PerkinElmer) with a 2 s exposure time per plate. Compound dose-response curves were normalized to DMSO and empty well controls on each plate. Quantitative drug activity data from dose-response curves was determined utilizing area Under the Curve (AUC) and Z-transformed AUC (Z-AUC, a mean-centering transformation applied to each individual cell-line screened).
Potency is read from the fitted curve at half-maximal effect.

SMILES | Potency | viability, % of control
CC(=O)Nc1ccc(O)cc1 | inactive | 
C=C1C(=O)O[C@H]2C[C@H](C)C(/C=C/C(C)=O)=CC[C@H]12 | 1.86 µM (active) | 
CC/C(=C(/c1ccc(O)cc1)c1ccc(OCCNC)cc1)c1ccccc1 | 8.33 µM (active) | 
N#Cc1c(N)nc(N)nc1N[C@H](c1nc2c(F)ccc(Cl)c2c(=O)n1-c1cccnc1)C1CC1 | 3.32 µM (active) | 
CC1(C)CC[C@]2(C(=O)O)CC[C@]3(C)C(=CC[C@@H]4[C@@]5(C)C[C@@H](O)[C@H](O)C(C)(C)[C@@H]5CC[C@]43C)[C@@H]2C1 | inactive | 
Cc1cc(O[C@@H](CCC(F)(F)F)c2ccc(C(=O)NCCC(=O)O)cc2)cc(C)c1-c1ccc(C(C)(C)C)cc1 | 18.6 µM (active) | 
CCS(=O)(=O)Nc1ccc(Oc2ccc(F)cc2F)c(-c2cn(C)c(=O)c3[nH]ccc23)c1 | 0.0083 µM (active) | 
COc1cc(F)ccc1-c1ncnc(Nc2cccc(CS(C)(=N)=O)c2)n1 (stereo not given) | 0.742 µM (active) | 
CN1C(N)=N[C@](C)(c2cc(NC(=O)c3ccc(F)cn3)ccc2F)CS1(=O)=O | inactive | 
CC(C)C[C@H](NC(=O)[C@H](Cc1ccccc1)NC(=O)OCc1ccccc1)C(=O)C=O | inactive | 
O=C(/C=C/c1ccc(/C=C/C(=O)Nc2ccc(C3=NCCN3)cc2)cc1)Nc1ccc(C2=NCCN2)cc1 |  | 112% [at 5.12 µM]
C=CC(=O)N1CCC[C@@H](n2nc(-c3ccc(Oc4ccccc4)cc3)c3c(N)ncnc32)C1 | 2.95 µM (active) | 
C[C@]1(C(=O)N(CCCC(=O)O)Cc2cccc(Cl)c2)CCN1C(=O)c1csc2ccccc12 | inactive | 
COC(C)(C)CCn1nc(Nc2c(C)cccc2C)c2cnc(Nc3ccc(OCCN4CCCC4)c(F)c3)nc21 | 5.25 µM (active) | 
N#C/C(=C\c1ccc(O)c(O)c1)C(=O)NCc1ccccc1 | 14.8 µM (active) | 
O=C(NCc1ccccc1)[C@H](Cc1ccccc1)NC(=O)[C@H]1O[C@@H]1C(=O)NCCc1ccc(O)cc1 | 23.5 µM (active) | 
COc1cc(-c2cn(C)c(=O)c3cnccc23)c(OC)cc1CN(C)C | 4.17 µM (active) | 
O=C(Nc1ccc(OC(F)(F)Cl)cc1)c1cnc(N2CC[C@@H](O)C2)c(-c2ccn[nH]2)c1 | 20.9 µM (active) | 
Nc1n[n+]([O-])c2ccccc2[n+]1[O-] | 13.2 µM (active) | 
O=C(CCCCCCNC(=O)c1cnc(N(c2ccccc2)c2ccccc2Cl)nc1)NO | 3.72 µM (active) | 

SMILES | Potency | viability, % of control
CN1CCN(c2nc(C3=C(c4c[nH]c5ccccc45)C(=O)NC3=O)c3ccccc3n2)CC1 | 1.86 µM (active) | 
CCN1CCN(Cc2ccc(-c3cc4c(N[C@H](C)c5ccccc5)ncnc4[nH]3)cc2)CC1 | 2.63 µM (active) | 
CO[C@H]1C[C@@H]2CC[C@@H](C)[C@@](O)(O2)C(=O)C(=O)N2CCCC[C@H]2C(=O)O[C@H]([C@H](C)C[C@@H]2CC[C@@H](OCCO)[C@H](OC)C2)CC(=O)[C@H](C)/C=C(/C)[C@@H](O)[C@@H](OC)C(=O)[C@H](C)C[C@H](C)/C=C\C=CC=C1C | 13.2 µM (active) | 
Cn1cc(-c2cc(Oc3cc(F)c(NC(=O)C4(C(=O)Nc5ccccc5)CC4)cc3F)ccn2)cn1 | 0.742 µM (active) | 
CC(C)C[C@H](NC(=O)c1cc2ccccc2s1)C(=O)N1CCN(C(=O)[C@H](CO)NS(=O)(=O)c2ccc(Cl)cc2Cl)CC1 | 23.5 µM (active) | 
NS(=O)(=O)Oc1ccc2c3c(c(=O)oc2c1)CCCCC3 | inactive | 
N#Cc1ccnc(N2C(=O)CC[C@H]2C(=O)N(c2cncc(F)c2)C(C(=O)NC2CC(F)(F)C2)c2ccccc2Cl)c1 (stereo not given in full) | inactive | 
C[C@H]1O[C@H](O[C@H]2[C@H](O)[C@@H](O)[C@@H](O[C@H]3[C@H](O)[C@@H](O)C(O)O[C@@H]3CO)O[C@@H]2CO)[C@H](O)[C@@H](O)[C@@H]1N[C@H]1C=C(CO)[C@@H](O)[C@H](O)[C@H]1O (stereo not given in full) | inactive | 
COc1cc(N2CCN(C)CC2)ccc1Nc1ncc2c(n1)N(C)c1ccccc1C(=O)N2 | 18.6 µM (active) | 
COc1cc(OC)c(/C=C/S(=O)(=O)Cc2ccc(OC)c(OP(=O)(O)O)c2)c(OC)c1 | 0.132 µM (active) | 
CC1c2cccc(O)c2C(O)=C2C(=O)C3(O)C(O)=C(C(N)=O)C(=O)C(N(C)C)C3C(O)C21 (stereo not given) | 26.3 µM (active) | 
C[C@H](CCC(=O)O)[C@H]1CC[C@H]2[C@@H]3[C@H](O)C[C@@H]4C[C@H](O)CC[C@]4(C)[C@H]3CC[C@]12C | inactive | 
CCN(C)S(=O)(=O)Nc1ccc(F)c(C(=O)c2c[nH]c3ncc(-c4cnc(C5CC5)nc4)cc23)c1F | 23.5 µM (active) | 
COCCOC(=O)N1CCN(S(=O)(=O)c2cc(F)c(Oc3ccc(Cl)cc3)c(F)c2)C(C(=O)NO)C1 (stereo not given) | 16.6 µM (active) | 
Nc1nccc(-c2c(-c3ccc(F)cc3)ncn2C2CCN(Cc3ccon3)CC2)n1 | 10.5 µM (active) | 
CN1CC[C@@H](c2c(O)cc(O)c3c(=O)cc(-c4ccc(C(F)(F)F)cc4Cl)oc23)[C@@H]1CO | 20.9 µM (active) | 
COc1cc2nccc(Oc3ccc(NC(=O)c4cn(C(C)C)c(=O)n(-c5ccc(F)cc5)c4=O)cc3F)c2cc1OC | 0.468 µM (active) | 
C[C@@H]1COC(Nc2ccc3ncnc(Nc4ccc(OCc5nccs5)c(Cl)c4)c3c2)=N1 | 18.6 µM (active) | 
CCCCC(=O)OCC(=O)[C@]1(O)Cc2c(O)c3c(c(O)c2[C@@H](O[C@H]2C[C@H](NC(=O)C(F)(F)F)[C@H](O)[C@H](C)O2)C1)C(=O)c1c(OC)cccc1C3=O | 0.235 µM (active) | 
COc1cc([C@@H]2c3cc4c(cc3[C@@H](O[C@@H]3O[C@@H]5CO[C@@H](c6cccs6)O[C@H]5[C@H](O)[C@H]3O)[C@H]3COC(=O)[C@H]23)OCO4)cc(OC)c1O | 0.0468 µM (active) | 
